# From PubChem BioAssay AID504333 (National Center for Advancing Translational Sciences (NCATS), 2011)
# Hit rate of the full screen: of about 360,000 compounds, about 16,000 (4.4%) were called active. Roughly 9% stayed inconclusive and do not appear here. Calls come from the whole dose curve; as a rule, active = well fitted inhibition curve with a large enough effect; inconclusive = small, poorly fitted or top-dose-only effect; inactive = no such curve, though single readings can be large or run the other way. The list comes from a sample in which actives are over-represented; it also holds similar structures and randomly drawn compounds.
# Molecular target: Bromodomain adjacent to zinc finger domain protein 2B (Homo sapiens) (UniProt Q9UIF8)
# Sequence (Q9UIF8 whole entry, looked up, the tested form may be a part): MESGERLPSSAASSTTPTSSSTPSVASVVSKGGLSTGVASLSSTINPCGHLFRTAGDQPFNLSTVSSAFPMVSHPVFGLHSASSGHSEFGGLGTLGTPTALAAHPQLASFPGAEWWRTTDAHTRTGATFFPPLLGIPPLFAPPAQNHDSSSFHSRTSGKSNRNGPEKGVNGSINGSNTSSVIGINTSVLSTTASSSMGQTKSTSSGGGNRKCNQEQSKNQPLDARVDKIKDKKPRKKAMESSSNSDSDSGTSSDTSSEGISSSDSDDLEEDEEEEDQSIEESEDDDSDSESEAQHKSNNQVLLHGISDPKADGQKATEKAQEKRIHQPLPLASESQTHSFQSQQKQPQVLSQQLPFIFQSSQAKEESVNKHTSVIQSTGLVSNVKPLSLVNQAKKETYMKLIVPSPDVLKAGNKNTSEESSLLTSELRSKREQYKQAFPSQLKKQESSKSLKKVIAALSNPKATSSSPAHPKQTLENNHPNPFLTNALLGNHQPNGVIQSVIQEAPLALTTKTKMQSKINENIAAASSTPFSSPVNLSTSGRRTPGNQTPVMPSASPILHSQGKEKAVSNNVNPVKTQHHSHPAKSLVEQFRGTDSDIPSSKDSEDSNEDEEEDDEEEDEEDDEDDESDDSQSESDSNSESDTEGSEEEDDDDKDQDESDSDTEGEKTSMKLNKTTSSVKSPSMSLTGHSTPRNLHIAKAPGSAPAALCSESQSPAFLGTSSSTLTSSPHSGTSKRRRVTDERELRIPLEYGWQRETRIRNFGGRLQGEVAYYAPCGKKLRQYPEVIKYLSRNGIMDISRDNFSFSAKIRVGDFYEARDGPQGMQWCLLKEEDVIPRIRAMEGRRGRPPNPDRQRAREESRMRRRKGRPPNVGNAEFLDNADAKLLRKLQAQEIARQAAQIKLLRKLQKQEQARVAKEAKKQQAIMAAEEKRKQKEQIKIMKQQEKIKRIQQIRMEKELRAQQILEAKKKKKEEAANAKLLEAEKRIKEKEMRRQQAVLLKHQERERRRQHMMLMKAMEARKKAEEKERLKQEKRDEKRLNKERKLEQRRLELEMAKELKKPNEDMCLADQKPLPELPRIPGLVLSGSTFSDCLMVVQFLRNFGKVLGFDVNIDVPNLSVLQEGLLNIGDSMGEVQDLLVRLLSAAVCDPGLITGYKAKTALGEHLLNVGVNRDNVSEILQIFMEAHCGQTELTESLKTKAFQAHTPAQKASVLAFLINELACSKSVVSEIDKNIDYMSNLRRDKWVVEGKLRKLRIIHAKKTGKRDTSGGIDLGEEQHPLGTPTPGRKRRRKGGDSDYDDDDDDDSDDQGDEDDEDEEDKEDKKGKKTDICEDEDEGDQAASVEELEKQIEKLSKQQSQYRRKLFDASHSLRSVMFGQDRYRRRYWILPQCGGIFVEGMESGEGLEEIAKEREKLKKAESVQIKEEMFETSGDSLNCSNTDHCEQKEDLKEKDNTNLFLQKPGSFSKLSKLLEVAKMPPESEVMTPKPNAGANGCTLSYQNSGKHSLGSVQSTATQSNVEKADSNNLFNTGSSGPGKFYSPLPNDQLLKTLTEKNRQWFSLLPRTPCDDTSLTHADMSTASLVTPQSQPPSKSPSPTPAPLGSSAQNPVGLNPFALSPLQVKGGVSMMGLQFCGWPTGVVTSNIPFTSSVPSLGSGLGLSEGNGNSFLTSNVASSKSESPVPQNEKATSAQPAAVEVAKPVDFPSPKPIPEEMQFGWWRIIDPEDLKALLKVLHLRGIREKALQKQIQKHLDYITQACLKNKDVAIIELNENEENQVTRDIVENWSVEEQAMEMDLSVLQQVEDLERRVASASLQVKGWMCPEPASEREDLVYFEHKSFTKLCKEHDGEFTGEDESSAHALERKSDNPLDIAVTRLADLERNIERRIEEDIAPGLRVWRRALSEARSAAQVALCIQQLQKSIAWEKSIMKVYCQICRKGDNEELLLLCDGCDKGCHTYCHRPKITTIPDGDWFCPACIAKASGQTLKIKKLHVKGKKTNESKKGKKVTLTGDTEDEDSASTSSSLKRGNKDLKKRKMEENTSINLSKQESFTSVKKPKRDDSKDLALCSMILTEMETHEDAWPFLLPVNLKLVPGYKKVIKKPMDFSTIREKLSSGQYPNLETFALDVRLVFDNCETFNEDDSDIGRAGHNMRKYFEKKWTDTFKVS
# Experiment: qHTS Assay for Inhibitors of BAZ2B; note: nearly all actives have a fitted effect of over 60% in size
# Conditions: AlphaScreen BAZ2B-H3K14Ac peptide displacement; series mostly up to 114 µM; activity change, negative = inhibition: at the top concentration
# In short: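 BAZ2B (50 nM) with biotin-H3(5-23)K14Ac peptide (50 nM) in PBS pH 7.4, 0.01% Tween-20, preformed 30 min, then compound 30 min at room temperature; top concentration 110uM. AlphaScreen streptavidin donor/nickel chelate acceptor beads (10 ug/mL final), 20 min dark, signal read.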
# % is set by controls: 0 for no effect and ±100 for the full control effect; potency is the fitted concentration of half-maximal effect.
SMILES,"activity change, negative = inhibition",Potency
CC(=O)Nc1ccc(C(=O)C(Cc2ccccc2)N(C)C)cc1 (stereo not given),-24% (inactive),–
Cc1cccc(Cn2cccc(C(=O)Nc3ccc4c(c3)OCCO4)c2=O)c1,-2.38% (inactive),–
CCCCn1c(O)c(C(CC)=NCc2ccco2)c(=O)[nH]c1=O,-3.38% (inactive),–
COC(=O)C1=C(c2ccc(Cl)c(C(F)(F)F)c2)C[C@@H]2CC[C@H]1N2C(=O)NC1CC1,12.5% (inactive),–
CCCCC(=O)N/N=C/c1c(O)n(CC)c(=S)n(CC)c1=O,18.8% (inactive),–
COc1ccc(CNCCc2c[nH]c3ccccc23)cc1OC,–,50.1 µM (active)
C=CCN1C(=O)C2(C(C(=O)OCC)=C(N)Oc3c2c(=O)oc2ccccc32)c2ccccc21 (stereo not given),1.37% (inactive),–
CCCCC(=O)N/N=C/c1c(O)n(-c2ccccc2)c(=O)[nH]c1=O,–,50.1 µM (active)
COC(=O)C1=C(c2c(C)noc2C)C[C@@H]2CC[C@H]1N2C(=O)NCc1ccc2c(c1)OCO2,-0.66% (inactive),–
Cc1ccc(C2CN(C)CC2C(=O)c2ccc(F)cc2)cc1 (stereo not given),-13% (inactive),–
COc1ccccc1CN1CCN(C(=O)Cc2ccccc2)CC1,–,50.1 µM (active)
CC/C(=N\NC(=O)c1ccccc1O)c1c(O)n(Cc2ccccc2)c(=O)[nH]c1=O,3.69% (inactive),–
O=C(O)COc1ccccc1/C=C1\C(=O)NC(=O)N(CCC2=CCCCC2)C1=O,-19.3% (inactive),–
Cc1ccc2c(c1)=C/C(=C\c1c(O)[nH]c(=O)[nH]c1=O)C(=O)N=2,-11.9% (inactive),–
COc1cccc(OC)c1C(=O)NC(=S)N1C[C@H]2C[C@H](C1)c1cccc(=O)n1C2,-5.95% (inactive),–
CCOP(=S)(OCC)C(O)CCCCCn1c(=O)c(F)cn(C2CCCO2)c1=O (stereo not given),2.17% (inactive),–
CN(C)C(=O)Oc1ccc(OCc2cccc[n+]2C)cc1,-2.06% (inactive),–
CCCCC(=O)N/N=C/c1c(O)n(CCC2=CCCCC2)c(=O)[nH]c1=O,–,79.4 µM (active)
O=C(Cc1ccc(Cl)cc1)NCCN1CCN(C(=O)Cc2ccc(Cl)cc2)CC1,0.0403% (inactive),–
CC(Cc1ccccc1)NCCC(c1ccccc1)c1ccccc1 (stereo not given),12.5% (inactive),–
CCOC(=O)C1(Cc2ccc(Cl)cc2)CCN(C(C)CCn2cccn2)CC1 (stereo not given),-9.31% (inactive),–
COC(=O)C1=C(c2ccc(F)cc2OCc2ccccc2)C[C@@H]2CC[C@H]1N2C(=O)NCc1ccc(Cl)cc1,3.65% (inactive),–
COc1ccc(CN2CCN(c3ccccc3F)CC2)c(OC)c1,–,50.1 µM (active)

SMILES,"activity change, negative = inhibition",Potency
O=C(COc1ccc2ccccc2c1)N1CCN(Cc2ccncc2)CC1,53.5% (inactive),–
c1cc2c(cc1[C@H]1OC[C@H]3[C@@H]1CO[C@@H]3c1ccc3c(c1)OCO3)OCO2,2.2% (inactive),–
O=C(Cc1ccccc1[N+](=O)[O-])N1CCN(Cc2ccc3c(c2)OCO3)CC1,-28.5% (inactive),–
Fc1ccc(N2CCN(Cc3ccc4c(c3)OCO4)CC2)cc1,–,56.2 µM (active)
CCN(CC)C(=O)Oc1ccc(NC(=O)N2CCOCC2)cc1,14.1% (inactive),–
CNC(=O)O/N=C(\N)Cc1csc2ccccc12,-3.28% (inactive),–
CC(C)c1ccc(O)c(CN2CCN(c3ccccc3)CC2)c1,-3.99% (inactive),–
O=C1N=c2ccccc2=C/C1=C\c1c(O)[nH]c(=S)[nH]c1=O,5.91% (inactive),–
CN1CCN(Cc2ccc(OC(F)(F)F)cc2)CC1,–,56.2 µM (active)
CCc1nc2ccccc2c(=O)n1-c1cccc(OC)c1,24.6% (inactive),–
O=C1NC(=O)N(Cc2ccco2)C(=O)/C1=C\c1cccn1CCOc1ccccc1,–,28.2 µM (active)
Cc1cc(C=C2C(=O)NC(=O)NC2=O)c(C)n1-c1ccncc1,-23.5% (inactive),–
COC(=O)C1=C(c2ccc(Cl)c(C(F)(F)F)c2)C[C@@H]2CC[C@H]1N2C(=O)NC(C)C,8.23% (inactive),–
CN(C)S(=O)(=O)c1cc(C(=O)N2CCC(C(=O)O)(c3ccccc3)CC2)ccc1Cl,3.5% (inactive),–
c1ccc(CC2CCCCN2)cc1 (stereo not given),3.56% (inactive),–
Cc1cccc(N2C(=O)NC(=O)/C(=C\c3cnn(-c4ccccc4)c3)C2=O)c1,-4.33% [at 57.1 µM] (inactive),–
COc1ccc(C(=O)C2CN(C)CC2C(=O)c2ccc(OC)cc2)cc1 (stereo not given),2.95% (inactive),–
CCN1CCN(c2nc3c(c(=O)[nH]2)CCC3)CC1,-11.1% (inactive),–
Cc1ccc(S(=O)(=O)N(C)c2ccc(C(=O)NCC3(N(C)C)CCCCC3)cc2)cc1,-7.55% (inactive),–
CNC(=O)O/N=C(\N)Cc1csc2ccc(Cl)cc12,-13.2% (inactive),–
CCOc1cc(N2CCOCC2)c(OCC)cc1NC(=O)C1=NN(c2cccc(C)c2)C(=O)CC1,–,8.91 µM (active)
CN1C2C=C(N(C(=O)c3ccc(Cl)cc3)c3ccccc3)CC1CC2 (stereo not given),-15.3% (inactive),–
